# Experimental data published in ChEMBL document CHEMBL1961873, “Compounds: GSK PKIS; Assays: Nanosyn kinase panel” (2012).
# What was measured:
# [1] = tested on: Epidermal growth factor receptor (Homo sapiens), P00533 [L858R,T790M]; conditions: at 0.1 µM
# [2] = tested on: Epidermal growth factor receptor (Homo sapiens), P00533 [L858R,T790M]; conditions: at 1 µM
# [3] = biological target: Ephrin type-A receptor 2 (Homo sapiens) (UniProt P29317); conditions: at 0.1 µM
# [4] = biological target: Ephrin type-A receptor 2 (Homo sapiens) (UniProt P29317); conditions: at 1 µM
# [5] = biological target: Ephrin type-A receptor 3 (Homo sapiens) (UniProt P29320); conditions: at 0.1 µM
# Ephrin type-A receptor 3 (Homo sapiens), sequence (P29320 whole entry): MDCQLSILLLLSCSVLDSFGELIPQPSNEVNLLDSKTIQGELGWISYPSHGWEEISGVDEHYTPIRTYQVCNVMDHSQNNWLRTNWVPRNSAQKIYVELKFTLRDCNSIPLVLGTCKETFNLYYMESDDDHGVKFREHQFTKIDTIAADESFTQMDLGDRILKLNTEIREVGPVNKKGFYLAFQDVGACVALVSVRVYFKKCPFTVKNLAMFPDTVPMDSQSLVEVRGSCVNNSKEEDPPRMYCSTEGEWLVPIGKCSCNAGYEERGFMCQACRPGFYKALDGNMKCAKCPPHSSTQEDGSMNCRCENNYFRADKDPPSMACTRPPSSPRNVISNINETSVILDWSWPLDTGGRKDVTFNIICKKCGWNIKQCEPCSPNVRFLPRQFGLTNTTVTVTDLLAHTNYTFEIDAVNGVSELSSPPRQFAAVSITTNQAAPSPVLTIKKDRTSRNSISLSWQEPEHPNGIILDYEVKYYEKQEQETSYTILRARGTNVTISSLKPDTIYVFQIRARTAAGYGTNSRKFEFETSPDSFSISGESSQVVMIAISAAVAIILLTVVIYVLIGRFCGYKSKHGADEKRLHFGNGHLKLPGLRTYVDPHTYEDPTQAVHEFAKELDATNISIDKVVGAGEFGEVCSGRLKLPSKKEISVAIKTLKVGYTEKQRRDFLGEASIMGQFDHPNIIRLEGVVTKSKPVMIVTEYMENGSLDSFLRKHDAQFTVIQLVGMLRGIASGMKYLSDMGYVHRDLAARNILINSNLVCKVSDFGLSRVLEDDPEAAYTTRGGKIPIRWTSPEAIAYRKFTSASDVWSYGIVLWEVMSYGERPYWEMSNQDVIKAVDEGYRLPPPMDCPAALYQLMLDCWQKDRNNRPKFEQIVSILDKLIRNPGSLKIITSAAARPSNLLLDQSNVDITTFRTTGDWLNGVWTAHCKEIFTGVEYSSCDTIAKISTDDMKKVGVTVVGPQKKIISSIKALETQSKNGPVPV
# [6] = biological target: Ephrin type-A receptor 3 (Homo sapiens) (UniProt P29320); conditions: at 1 µM
# [7] = biological target: Ephrin type-A receptor 4 (Homo sapiens) (UniProt P54764); conditions: at 0.1 µM
# Ephrin type-A receptor 4 (Homo sapiens), sequence (P54764 whole entry): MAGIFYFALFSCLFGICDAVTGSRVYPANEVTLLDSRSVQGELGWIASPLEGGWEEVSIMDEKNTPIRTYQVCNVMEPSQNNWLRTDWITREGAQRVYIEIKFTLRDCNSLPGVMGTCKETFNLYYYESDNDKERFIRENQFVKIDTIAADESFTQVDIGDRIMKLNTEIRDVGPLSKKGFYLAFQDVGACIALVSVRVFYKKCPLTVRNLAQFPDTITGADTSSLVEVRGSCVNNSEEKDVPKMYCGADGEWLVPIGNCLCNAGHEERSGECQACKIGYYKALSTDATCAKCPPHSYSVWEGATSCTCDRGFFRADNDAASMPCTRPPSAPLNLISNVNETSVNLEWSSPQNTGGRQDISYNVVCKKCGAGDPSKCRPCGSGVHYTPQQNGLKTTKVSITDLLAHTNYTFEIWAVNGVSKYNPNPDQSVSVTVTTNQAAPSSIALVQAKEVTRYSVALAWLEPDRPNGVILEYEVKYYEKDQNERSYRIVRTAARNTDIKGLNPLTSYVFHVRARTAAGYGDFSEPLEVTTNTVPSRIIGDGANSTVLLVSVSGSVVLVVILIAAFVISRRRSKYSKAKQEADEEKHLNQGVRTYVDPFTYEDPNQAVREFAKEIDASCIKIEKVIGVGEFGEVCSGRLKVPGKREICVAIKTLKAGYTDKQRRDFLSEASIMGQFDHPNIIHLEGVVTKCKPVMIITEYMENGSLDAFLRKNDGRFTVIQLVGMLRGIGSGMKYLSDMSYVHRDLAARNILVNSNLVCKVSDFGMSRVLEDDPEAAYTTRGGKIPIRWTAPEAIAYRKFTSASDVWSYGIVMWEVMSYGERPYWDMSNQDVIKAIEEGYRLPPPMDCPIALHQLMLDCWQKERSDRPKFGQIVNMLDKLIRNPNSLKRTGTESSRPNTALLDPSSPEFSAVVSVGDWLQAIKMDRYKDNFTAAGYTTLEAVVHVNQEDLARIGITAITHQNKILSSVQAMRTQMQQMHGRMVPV
# [8] = biological target: Ephrin type-A receptor 4 (Homo sapiens) (UniProt P54764); conditions: at 1 µM
# [9] = biological target: Ephrin type-B receptor 2 (Homo sapiens) (UniProt P29323); conditions: at 0.1 µM
# [10] = biological target: Ephrin type-B receptor 2 (Homo sapiens) (UniProt P29323); conditions: at 1 µM
# [11] = biological target: Ephrin type-B receptor 3 (Homo sapiens) (UniProt P54753); conditions: at 0.1 µM
# Ephrin type-B receptor 3 (Homo sapiens), sequence (P54753 whole entry): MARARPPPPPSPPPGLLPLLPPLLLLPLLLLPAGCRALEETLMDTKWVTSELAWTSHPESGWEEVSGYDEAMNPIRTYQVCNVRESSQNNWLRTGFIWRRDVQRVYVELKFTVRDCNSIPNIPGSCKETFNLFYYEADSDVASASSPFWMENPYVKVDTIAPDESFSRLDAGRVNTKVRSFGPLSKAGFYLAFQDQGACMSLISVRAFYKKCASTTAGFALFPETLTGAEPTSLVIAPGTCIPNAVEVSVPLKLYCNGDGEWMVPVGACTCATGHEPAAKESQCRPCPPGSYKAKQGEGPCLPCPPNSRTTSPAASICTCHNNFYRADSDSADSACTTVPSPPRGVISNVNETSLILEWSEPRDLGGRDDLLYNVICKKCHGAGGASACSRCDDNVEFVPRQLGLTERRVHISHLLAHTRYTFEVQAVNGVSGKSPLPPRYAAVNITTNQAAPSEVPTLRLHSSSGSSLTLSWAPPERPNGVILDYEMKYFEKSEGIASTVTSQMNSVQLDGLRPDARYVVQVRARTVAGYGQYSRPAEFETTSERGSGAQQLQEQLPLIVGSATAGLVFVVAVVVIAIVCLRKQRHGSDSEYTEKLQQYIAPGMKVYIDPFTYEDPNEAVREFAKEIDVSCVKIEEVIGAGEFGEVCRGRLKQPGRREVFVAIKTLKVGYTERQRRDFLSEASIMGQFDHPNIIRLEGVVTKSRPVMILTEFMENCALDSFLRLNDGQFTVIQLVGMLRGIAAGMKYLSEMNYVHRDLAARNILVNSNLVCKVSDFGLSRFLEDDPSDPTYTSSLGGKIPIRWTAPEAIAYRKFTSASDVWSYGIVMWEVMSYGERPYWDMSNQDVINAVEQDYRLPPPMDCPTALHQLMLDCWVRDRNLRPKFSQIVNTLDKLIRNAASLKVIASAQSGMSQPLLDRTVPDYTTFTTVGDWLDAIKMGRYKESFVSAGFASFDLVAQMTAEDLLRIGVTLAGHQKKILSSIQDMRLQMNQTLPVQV
# [12] = biological target: Ephrin type-B receptor 3 (Homo sapiens) (UniProt P54753); conditions: at 1 µM
# [13] = biological target: Ephrin type-B receptor 4 (Homo sapiens) (UniProt P54760); conditions: at 0.1 µM
# [14] = biological target: Ephrin type-B receptor 4 (Homo sapiens) (UniProt P54760); conditions: at 1 µM
# [15] = biological target: Receptor tyrosine-protein kinase erbB-2 (Homo sapiens) (UniProt P04626); conditions: at 0.1 µM
# [16] = biological target: Receptor tyrosine-protein kinase erbB-2 (Homo sapiens) (UniProt P04626); conditions: at 1 µM
# [17] = biological target: Receptor tyrosine-protein kinase erbB-4 (Homo sapiens) (UniProt Q15303); conditions: at 0.1 µM
# [18] = biological target: Receptor tyrosine-protein kinase erbB-4 (Homo sapiens) (UniProt Q15303); conditions: at 1 µM
# [19] = biological target: Tyrosine-protein kinase Fer (Homo sapiens) (UniProt P16591); conditions: at 0.1 µM
# Tyrosine-protein kinase Fer (Homo sapiens), sequence (P16591 whole entry, looked up): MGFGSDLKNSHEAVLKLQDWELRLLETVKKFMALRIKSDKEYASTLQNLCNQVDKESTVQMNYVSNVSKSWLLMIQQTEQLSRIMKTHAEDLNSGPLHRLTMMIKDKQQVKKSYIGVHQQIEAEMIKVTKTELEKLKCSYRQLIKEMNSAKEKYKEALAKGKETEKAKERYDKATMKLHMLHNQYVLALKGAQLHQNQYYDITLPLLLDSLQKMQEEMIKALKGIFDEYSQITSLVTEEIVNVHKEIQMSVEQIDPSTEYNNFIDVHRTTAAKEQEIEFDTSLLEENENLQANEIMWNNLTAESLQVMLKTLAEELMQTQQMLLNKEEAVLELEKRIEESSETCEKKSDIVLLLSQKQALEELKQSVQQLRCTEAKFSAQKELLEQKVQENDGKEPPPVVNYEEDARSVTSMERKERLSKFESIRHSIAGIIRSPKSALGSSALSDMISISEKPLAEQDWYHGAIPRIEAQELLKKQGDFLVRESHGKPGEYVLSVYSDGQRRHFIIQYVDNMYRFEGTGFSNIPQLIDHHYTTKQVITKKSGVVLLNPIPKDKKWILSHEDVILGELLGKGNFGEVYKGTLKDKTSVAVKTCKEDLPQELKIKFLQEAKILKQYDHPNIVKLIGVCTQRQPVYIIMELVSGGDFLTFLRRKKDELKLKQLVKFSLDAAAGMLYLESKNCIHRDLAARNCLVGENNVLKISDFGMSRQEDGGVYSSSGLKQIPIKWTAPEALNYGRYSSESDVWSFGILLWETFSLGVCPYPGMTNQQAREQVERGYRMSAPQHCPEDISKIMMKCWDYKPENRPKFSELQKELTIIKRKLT
# [20] = biological target: Tyrosine-protein kinase Fer (Homo sapiens) (UniProt P16591); conditions: at 1 µM
# [21] = biological target: Tyrosine-protein kinase Fes/Fps (Homo sapiens) (UniProt P07332); conditions: at 0.1 µM
# [22] = biological target: Tyrosine-protein kinase Fes/Fps (Homo sapiens) (UniProt P07332); conditions: at 1 µM
# [23] = biological target: Fibroblast growth factor receptor 1 (Homo sapiens) (UniProt P11362); conditions: at 0.1 µM
# [24] = biological target: Fibroblast growth factor receptor 1 (Homo sapiens) (UniProt P11362); conditions: at 1 µM
# [25] = biological target: Fibroblast growth factor receptor 2 (Homo sapiens) (UniProt P21802); conditions: at 0.1 µM
# [26] = biological target: Fibroblast growth factor receptor 2 (Homo sapiens) (UniProt P21802); conditions: at 1 µM
# [27] = biological target: Fibroblast growth factor receptor 3 (Homo sapiens) (UniProt P22607); conditions: at 0.1 µM
# [28] = biological target: Fibroblast growth factor receptor 3 (Homo sapiens) (UniProt P22607); conditions: at 1 µM
# [29] = biological target: Fibroblast growth factor receptor 4 (Homo sapiens) (UniProt P22455); conditions: at 0.1 µM
# [30] = biological target: Fibroblast growth factor receptor 4 (Homo sapiens) (UniProt P22455); conditions: at 1 µM
# [31] = biological target: Tyrosine-protein kinase Fgr (Homo sapiens) (UniProt P09769); conditions: at 0.1 µM
# Tyrosine-protein kinase Fgr (Homo sapiens), sequence (P09769 2-529 limits assumed): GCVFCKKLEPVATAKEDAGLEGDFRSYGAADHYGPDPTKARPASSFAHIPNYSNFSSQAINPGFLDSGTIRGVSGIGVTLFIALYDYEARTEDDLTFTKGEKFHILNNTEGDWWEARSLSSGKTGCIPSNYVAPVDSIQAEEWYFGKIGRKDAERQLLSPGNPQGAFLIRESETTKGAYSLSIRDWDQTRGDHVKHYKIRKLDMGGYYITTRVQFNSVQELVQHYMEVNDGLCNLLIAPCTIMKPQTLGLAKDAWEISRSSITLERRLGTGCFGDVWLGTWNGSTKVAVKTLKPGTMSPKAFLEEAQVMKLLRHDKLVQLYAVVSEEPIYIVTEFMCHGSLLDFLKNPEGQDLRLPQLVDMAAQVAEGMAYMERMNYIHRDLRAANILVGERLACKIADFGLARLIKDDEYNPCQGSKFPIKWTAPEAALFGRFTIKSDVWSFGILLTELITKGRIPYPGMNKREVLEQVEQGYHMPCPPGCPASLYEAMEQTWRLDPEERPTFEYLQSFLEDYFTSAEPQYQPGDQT
# [32] = biological target: Tyrosine-protein kinase Fgr (Homo sapiens) (UniProt P09769); conditions: at 1 µM
# [33] = biological target: Vascular endothelial growth factor receptor 1 (Homo sapiens) (UniProt P17948); conditions: at 0.1 µM
# [34] = biological target: Vascular endothelial growth factor receptor 1 (Homo sapiens) (UniProt P17948); conditions: at 1 µM
# [35] = biological target: Receptor-type tyrosine-protein kinase FLT3 (Homo sapiens) (UniProt P36888); conditions: at 0.1 µM
# [36] = biological target: Receptor-type tyrosine-protein kinase FLT3 (Homo sapiens) (UniProt P36888); conditions: at 1 µM
# [37] = tested on: Receptor-type tyrosine-protein kinase FLT3 (Homo sapiens), P36888 [D835Y]; conditions: at 0.1 µM
# [38] = biological target: Non-receptor tyrosine-protein kinase TYK2 (Homo sapiens) (UniProt P29597); conditions: at 1 µM;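 also: values are mean percent inhibition of TYK2 kinase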
# [39] = biological target: Tyrosine-protein kinase receptor TYRO3 (Homo sapiens) (UniProt Q06418); conditions: at 0.1 µM
# [40] = biological target: Tyrosine-protein kinase receptor TYRO3 (Homo sapiens) (UniProt Q06418); conditions: at 1 µM
# [41] = biological target: Tyrosine-protein kinase Yes (Homo sapiens) (UniProt P07947); conditions: at 0.1 µM
# [42] = biological target: Tyrosine-protein kinase Yes (Homo sapiens) (UniProt P07947); conditions: at 1 µM
# [43] = biological target: Tyrosine-protein kinase ZAP-70 (Homo sapiens) (UniProt P43403); conditions: at 0.1 µM
# [44] = biological target: Tyrosine-protein kinase ZAP-70 (Homo sapiens) (UniProt P43403); conditions: at 1 µM
# [45] = biological target: Serine/threonine-protein kinase B-raf (Homo sapiens) (UniProt P15056); conditions: at 0.1 µM
# [46] = biological target: Serine/threonine-protein kinase B-raf (Homo sapiens) (UniProt P15056); conditions: at 1 µM
# [47] = tested on: Serine/threonine-protein kinase B-raf (Homo sapiens), P15056 [V600E]; conditions: at 0.1 µM
# [48] = tested on: Serine/threonine-protein kinase B-raf (Homo sapiens), P15056 [V600E]; conditions: at 1 µM
# [49] = biological target: RAF proto-oncogene serine/threonine-protein kinase (Homo sapiens) (UniProt P04049); conditions: at 0.1 µM
# [50] = biological target: RAF proto-oncogene serine/threonine-protein kinase (Homo sapiens) (UniProt P04049); conditions: at 1 µM
# [51] = biological target: Interleukin-1 receptor-associated kinase 4 (Homo sapiens) (UniProt Q9NWZ3); conditions: at 0.1 µM
# Interleukin-1 receptor-associated kinase 4 (Homo sapiens), sequence (Q9NWZ3 whole entry): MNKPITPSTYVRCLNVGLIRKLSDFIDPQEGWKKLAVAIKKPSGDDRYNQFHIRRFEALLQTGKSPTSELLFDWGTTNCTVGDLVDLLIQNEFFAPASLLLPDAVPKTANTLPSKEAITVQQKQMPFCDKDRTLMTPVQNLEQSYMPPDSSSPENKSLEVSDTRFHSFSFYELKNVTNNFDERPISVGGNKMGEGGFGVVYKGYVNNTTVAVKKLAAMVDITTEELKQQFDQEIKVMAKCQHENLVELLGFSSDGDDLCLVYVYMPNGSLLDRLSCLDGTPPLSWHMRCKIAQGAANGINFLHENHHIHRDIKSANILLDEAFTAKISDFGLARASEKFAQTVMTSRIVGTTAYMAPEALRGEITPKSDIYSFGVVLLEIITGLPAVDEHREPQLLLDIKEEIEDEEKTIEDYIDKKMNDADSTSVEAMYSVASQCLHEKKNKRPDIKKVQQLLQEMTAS
# [52] = biological target: Interleukin-1 receptor-associated kinase 4 (Homo sapiens) (UniProt Q9NWZ3); conditions: at 1 µM
# [53] = biological target: Leucine-rich repeat serine/threonine-protein kinase 2 (Homo sapiens) (UniProt Q5S007); conditions: at 0.1 µM
# [54] = biological target: Leucine-rich repeat serine/threonine-protein kinase 2 (Homo sapiens) (UniProt Q5S007); conditions: at 1 µM
# [55] = tested on: Leucine-rich repeat serine/threonine-protein kinase 2 (Homo sapiens), Q5S007 [G2019S]; conditions: at 0.1 µM
# [56] = tested on: Leucine-rich repeat serine/threonine-protein kinase 2 (Homo sapiens), Q5S007 [G2019S]; conditions: at 1 µM
structure (smiles),measurement,setting,value
CNC(=O)Oc1cc(C)c(/C=C/c2cncc(C(=O)NC)c2)c(C)c1,inhibition,[1],-1.98%
same,inhibition,[2],-0.11%
same,inhibition,[3],12%
same,inhibition,[4],49.6%
same,inhibition,[5],7.72%
same,inhibition,[6],17.6%
same,inhibition,[7],17.7%
same,inhibition,[8],61.4%
same,inhibition,[9],12.4%
same,inhibition,[10],52.8%
same,inhibition,[11],5.12%
same,inhibition,[12],6.12%
same,inhibition,[13],9.51%
same,inhibition,[14],49.7%
same,inhibition,[15],0.63%
same,inhibition,[16],-1.51%
same,inhibition,[17],7.57%
same,inhibition,[18],13.2%
same,inhibition,[19],0.78%
same,inhibition,[20],3.53%
same,inhibition,[21],5.18%
same,inhibition,[22],7.85%
same,inhibition,[23],3.22%
same,inhibition,[24],0.63%
same,inhibition,[25],0.21%
same,inhibition,[26],10.2%
same,inhibition,[27],2.97%
same,inhibition,[28],2.24%
same,inhibition,[29],-0.84%
same,inhibition,[30],0.6%
same,inhibition,[31],3.83%
same,inhibition,[32],24.6%
same,inhibition,[33],0.98%
same,inhibition,[34],4.03%
same,inhibition,[35],1.57%
same,inhibition,[36],1.37%
same,inhibition,[37],0.68%
same,inhibition,[38],-0.46%
same,inhibition,[39],1.9%
same,inhibition,[40],5.43%
same,inhibition,[41],4.32%
same,inhibition,[42],23.4%
same,inhibition,[43],2%
same,inhibition,[44],-0.7%
same,inhibition,[45],4.75%
same,inhibition,[46],9.98%
same,inhibition,[47],4.23%
same,inhibition,[48],8.52%
same,inhibition,[49],-2.42%
same,inhibition,[50],1.27%
same,inhibition,[51],-1.38%
same,inhibition,[52],1.67%
same,inhibition,[53],7.04%
same,inhibition,[54],10.5%
same,inhibition,[55],5.2%
same,inhibition,[56],18.7%
